# From the supplement of paper PMC4022240
# ± gives the standard deviation.
# T1: HaloTag-ATRX ADD domain (163-292)
# T1 chain: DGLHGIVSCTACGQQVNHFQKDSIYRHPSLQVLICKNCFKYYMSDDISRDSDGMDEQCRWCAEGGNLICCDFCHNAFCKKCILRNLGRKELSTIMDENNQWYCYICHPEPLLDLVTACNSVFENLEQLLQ
# How the values were obtained:
# Experiment in all cases: peptide microarray binding signal (635 nm), min-max normalized on array (fraction of array maximum); higher = stronger binding
# [1] = molecular target: T1, HaloTag-ATRX ADD domain (163-292)
# In short: (§1)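 For each library, binding signal was taken as the triplicate-spot mean intensity and then min-max scaled. Spots of histone 13-mer peptide–cellulose conjugates on nitrocellulose, printed in triplicate with a Cy3 tracer, were probed for 1 h at 4°C with either biotin-labelled HaloTag reader fusions (10 nM to 1 μM) and streptavidin-Alexa Fluor 647 or rabbit histone antibodies (1:10,000 to 1:2,000) and anti-rabbit Alexa 647. Readout at 635 nm came from an Axon GenePix 4000B.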
# [2] = molecular target: HaloTag-ING2 PHD (mouse Ing2 200-280)
# In short: as §1
# [3] = molecular target: anti-H3K4me3 antibody ab8580
# In short: as §1
# [4] = molecular target: anti-H3K9me3 antibody ab8898
# In short: as §1
# [5] = peptide region: H3 30-42, peptide modifications: H3T32ph H3K36ac, binder concentration: 1:2,000 dilution
# [6] = peptide region: H3 30-42, peptide modifications: H3T32ph H3K36ac, binder concentration: 1:10,000 dilution
# [7] = peptide region: H3 50-62, peptide modifications: H3K56ac H3T58ph, binder concentration: 1:2,000 dilution
# [8] = peptide region: H3 50-62, peptide modifications: H3K56ac H3T58ph, binder concentration: 1:10,000 dilution
# [9] = peptide region: H3 50-62, binder concentration: 1:2,000 dilution
# [10] = peptide region: H3 50-62, binder concentration: 1:10,000 dilution
# [11] = peptide region: H3 30-42, peptide modifications: H3K37me3, binder concentration: 1:2,000 dilution
# [12] = peptide region: H3 30-42, peptide modifications: H3K37me3, binder concentration: 1:10,000 dilution
# [13] = peptide region: H3 50-62, peptide modifications: H3K56me3, binder concentration: 1:2,000 dilution
# [14] = peptide region: H3 50-62, peptide modifications: H3K56me3, binder concentration: 1:10,000 dilution
# [15] = peptide region: H3 30-42, peptide modifications: H3K37ac, binder concentration: 1:2,000 dilution
# [16] = peptide region: H3 30-42, peptide modifications: H3K37ac, binder concentration: 1:10,000 dilution
# [17] = peptide region: H3 50-62, peptide modifications: H3K56me2 H3S57ph, binder concentration: 1:2,000 dilution
# [18] = peptide region: H3 50-62, peptide modifications: H3K56me2 H3S57ph, binder concentration: 1:10,000 dilution
# [19] = peptide region: H3 50-62, peptide modifications: H3K56me3 H3S57ph, binder concentration: 1:2,000 dilution
# [20] = peptide region: H3 50-62, peptide modifications: H3K56me3 H3S57ph, binder concentration: 1:10,000 dilution
# [21] = peptide region: H3 30-42, peptide modifications: H3K37me2, binder concentration: 1:2,000 dilution
# [22] = peptide region: H3 30-42, peptide modifications: H3K37me2, binder concentration: 1:10,000 dilution
# [23] = peptide region: H3 50-62, peptide modifications: H3K56ac H3S57ph, binder concentration: 1:2,000 dilution
# [24] = peptide region: H3 50-62, peptide modifications: H3K56ac H3S57ph, binder concentration: 1:10,000 dilution
binder,measurement,setting,value
PATGGVKKPHRYR [H3 30-42 P A Tph G G V Kac K P H R Y R],peptide microarray binding signal,"[1]; peptide region: H3 30-42, peptide modifications: H3T32ph H3K36ac, binder concentration: 50 nM",0.00502 ± 0.00015
same,peptide microarray binding signal,"[1]; peptide region: H3 30-42, peptide modifications: H3T32ph H3K36ac, binder concentration: 500 nM",0.0116 ± 0.0013
same,peptide microarray binding signal,"[2]; peptide region: H3 30-42, peptide modifications: H3T32ph H3K36ac, binder concentration: 10 nM",0.0123 ± 0.00025
same,peptide microarray binding signal,"[2]; peptide region: H3 30-42, peptide modifications: H3T32ph H3K36ac, binder concentration: 100 nM",0.023 ± 0.0019
same,peptide microarray binding signal,[3]; [5],0.00191 ± 0.00028
same,peptide microarray binding signal,[3]; [6],0.00257 ± 0.00023
same,peptide microarray binding signal,[4]; [5],0.00193 ± 0.00036
same,peptide microarray binding signal,[4]; [6],0.00167 ± 0.00013
EIRRYQKSTELLI [H3 50-62 E I R R Y Q Kac S Tph E L L I],peptide microarray binding signal,"[1]; peptide region: H3 50-62, peptide modifications: H3K56ac H3T58ph, binder concentration: 50 nM",0.00141 ± 1.8e-05
same,peptide microarray binding signal,"[1]; peptide region: H3 50-62, peptide modifications: H3K56ac H3T58ph, binder concentration: 500 nM",0.001381 ± 1.3e-05
same,peptide microarray binding signal,"[2]; peptide region: H3 50-62, peptide modifications: H3K56ac H3T58ph, binder concentration: 10 nM",0.002924 ± 2.8e-05
same,peptide microarray binding signal,"[2]; peptide region: H3 50-62, peptide modifications: H3K56ac H3T58ph, binder concentration: 100 nM",0.00149 ± 1.5e-05
same,peptide microarray binding signal,[3]; [7],0.0004719 ± 4.7e-06
same,peptide microarray binding signal,[3]; [8],0.000514 ± 5.5e-06
same,peptide microarray binding signal,[4]; [7],0.000468 ± 1.8e-05
same,peptide microarray binding signal,[4]; [8],0.00104 ± 5.9e-05
EIRRYQKSTELLI [H3 50-62 E I R R Y Q K S T E L L I],peptide microarray binding signal,"[1]; peptide region: H3 50-62, binder concentration: 50 nM",0.00599 ± 0.00033
same,peptide microarray binding signal,"[1]; peptide region: H3 50-62, binder concentration: 500 nM",0.0144 ± 0.00044
same,peptide microarray binding signal,"[2]; peptide region: H3 50-62, binder concentration: 10 nM",0.00859 ± 0.00029
same,peptide microarray binding signal,"[2]; peptide region: H3 50-62, binder concentration: 100 nM",0.00149 ± 5.6e-05
same,peptide microarray binding signal,[3]; [9],0.00017 ± 3.2e-06
same,peptide microarray binding signal,[3]; [10],0.00514 ± 0.0014
same,peptide microarray binding signal,[4]; [9],0.00299 ± 0.00025
same,peptide microarray binding signal,[4]; [10],0.00288 ± 7.4e-05
PATGGVKKPHRYR [H3 30-42 P A T G G V K Kme3 P H R Y R],peptide microarray binding signal,"[1]; peptide region: H3 30-42, peptide modifications: H3K37me3, binder concentration: 50 nM",0.00621 ± 0.00029
same,peptide microarray binding signal,"[1]; peptide region: H3 30-42, peptide modifications: H3K37me3, binder concentration: 500 nM",0.00781 ± 0.00023
same,peptide microarray binding signal,"[2]; peptide region: H3 30-42, peptide modifications: H3K37me3, binder concentration: 10 nM",0.00949 ± 0.00038
same,peptide microarray binding signal,"[2]; peptide region: H3 30-42, peptide modifications: H3K37me3, binder concentration: 100 nM",0.0356 ± 0.036
same,peptide microarray binding signal,[3]; [11],0.00183 ± 9e-05
same,peptide microarray binding signal,[3]; [12],0.00234 ± 4.2e-05
same,peptide microarray binding signal,[4]; [11],0.00216 ± 0.00026
same,peptide microarray binding signal,[4]; [12],0.00185 ± 5.2e-05
EIRRYQKSTELLI [H3 50-62 E I R R Y Q Kme3 S T E L L I],peptide microarray binding signal,"[1]; peptide region: H3 50-62, peptide modifications: H3K56me3, binder concentration: 50 nM",0.00232 ± 0.0002
same,peptide microarray binding signal,"[1]; peptide region: H3 50-62, peptide modifications: H3K56me3, binder concentration: 500 nM",0.0019 ± 6e-05
same,peptide microarray binding signal,"[2]; peptide region: H3 50-62, peptide modifications: H3K56me3, binder concentration: 10 nM",0.00233 ± 2.7e-05
same,peptide microarray binding signal,"[2]; peptide region: H3 50-62, peptide modifications: H3K56me3, binder concentration: 100 nM",0.002268 ± 2.2e-05
same,peptide microarray binding signal,[3]; [13],0.00259 ± 0.0002
same,peptide microarray binding signal,[3]; [14],0.00108 ± 3.8e-05
same,peptide microarray binding signal,[4]; [13],0.0209 ± 0.0092
same,peptide microarray binding signal,[4]; [14],0.00986 ± 0.0031
PATGGVKKPHRYR [H3 30-42 P A T G G V K Kac P H R Y R],peptide microarray binding signal,"[1]; peptide region: H3 30-42, peptide modifications: H3K37ac, binder concentration: 50 nM",0.00991 ± 0.00064
same,peptide microarray binding signal,"[1]; peptide region: H3 30-42, peptide modifications: H3K37ac, binder concentration: 500 nM",0.0214 ± 0.0021
same,peptide microarray binding signal,"[2]; peptide region: H3 30-42, peptide modifications: H3K37ac, binder concentration: 10 nM",0.0263 ± 0.00079
same,peptide microarray binding signal,"[2]; peptide region: H3 30-42, peptide modifications: H3K37ac, binder concentration: 100 nM",0.0376 ± 0.0021
same,peptide microarray binding signal,[3]; [15],0.0146 ± 0.0013
same,peptide microarray binding signal,[3]; [16],0.014 ± 0.00079
same,peptide microarray binding signal,[4]; [15],0.0131 ± 0.00032
same,peptide microarray binding signal,[4]; [16],0.00663 ± 0.00069
EIRRYQKSTELLI [H3 50-62 E I R R Y Q Kme2 Sph T E L L I],peptide microarray binding signal,"[1]; peptide region: H3 50-62, peptide modifications: H3K56me2 H3S57ph, binder concentration: 50 nM",0.00113 ± 1.5e-05
same,peptide microarray binding signal,"[1]; peptide region: H3 50-62, peptide modifications: H3K56me2 H3S57ph, binder concentration: 500 nM",0.00124 ± 2.3e-05
same,peptide microarray binding signal,"[2]; peptide region: H3 50-62, peptide modifications: H3K56me2 H3S57ph, binder concentration: 10 nM",0.00269 ± 0.00012
same,peptide microarray binding signal,"[2]; peptide region: H3 50-62, peptide modifications: H3K56me2 H3S57ph, binder concentration: 100 nM",0.00128 ± 1.3e-05
same,peptide microarray binding signal,[3]; [17],0.000378 ± 3.9e-06
same,peptide microarray binding signal,[3]; [18],0.000342 ± 3.8e-06
same,peptide microarray binding signal,[4]; [17],0.000725 ± 3.3e-05
same,peptide microarray binding signal,[4]; [18],0.000634 ± 1.2e-05
EIRRYQKSTELLI [H3 50-62 E I R R Y Q Kme3 Sph T E L L I],peptide microarray binding signal,"[1]; peptide region: H3 50-62, peptide modifications: H3K56me3 H3S57ph, binder concentration: 50 nM",0.00122 ± 2.2e-05
same,peptide microarray binding signal,"[1]; peptide region: H3 50-62, peptide modifications: H3K56me3 H3S57ph, binder concentration: 500 nM",0.00224 ± 0.0003
same,peptide microarray binding signal,"[2]; peptide region: H3 50-62, peptide modifications: H3K56me3 H3S57ph, binder concentration: 10 nM",0.00251 ± 0.0001
same,peptide microarray binding signal,"[2]; peptide region: H3 50-62, peptide modifications: H3K56me3 H3S57ph, binder concentration: 100 nM",0.00142 ± 0.00012
same,peptide microarray binding signal,[3]; [19],0.00238 ± 0.00081
same,peptide microarray binding signal,[3]; [20],0.00177 ± 5e-05
same,peptide microarray binding signal,[4]; [19],0.0141 ± 0.011
same,peptide microarray binding signal,[4]; [20],0.0094 ± 0.0038
PATGGVKKPHRYR [H3 30-42 P A T G G V K Kme2 P H R Y R],peptide microarray binding signal,"[1]; peptide region: H3 30-42, peptide modifications: H3K37me2, binder concentration: 50 nM",0.0036 ± 0.00019
same,peptide microarray binding signal,"[1]; peptide region: H3 30-42, peptide modifications: H3K37me2, binder concentration: 500 nM",0.00771 ± 0.00019
same,peptide microarray binding signal,"[2]; peptide region: H3 30-42, peptide modifications: H3K37me2, binder concentration: 10 nM",0.0121 ± 0.00097
same,peptide microarray binding signal,"[2]; peptide region: H3 30-42, peptide modifications: H3K37me2, binder concentration: 100 nM",0.0202 ± 0.002
same,peptide microarray binding signal,[3]; [21],0.00302 ± 0.00039
same,peptide microarray binding signal,[3]; [22],0.00297 ± 0.00012
same,peptide microarray binding signal,[4]; [21],0.00163 ± 0.00014
same,peptide microarray binding signal,[4]; [22],0.001441 ± 1.4e-05
EIRRYQKSTELLI [H3 50-62 E I R R Y Q Kac Sph T E L L I],peptide microarray binding signal,"[1]; peptide region: H3 50-62, peptide modifications: H3K56ac H3S57ph, binder concentration: 50 nM",0.00069 ± 9.4e-06
same,peptide microarray binding signal,"[1]; peptide region: H3 50-62, peptide modifications: H3K56ac H3S57ph, binder concentration: 500 nM",0.00119 ± 4e-05
same,peptide microarray binding signal,"[2]; peptide region: H3 50-62, peptide modifications: H3K56ac H3S57ph, binder concentration: 10 nM",0.00197 ± 4.2e-05
same,peptide microarray binding signal,"[2]; peptide region: H3 50-62, peptide modifications: H3K56ac H3S57ph, binder concentration: 100 nM",0.000567 ± 6.4e-06
same,peptide microarray binding signal,[3]; [23],5.66e-05
same,peptide microarray binding signal,[3]; [24],0.000399 ± 2.6e-05
same,peptide microarray binding signal,[4]; [23],0.000861 ± 5.4e-05
same,peptide microarray binding signal,[4]; [24],0.000577 ± 6.2e-06
